Cav3 T inh – Cav3.2 calcium influx blockers – cell-based, Fluo-4 calcium fluorescence, FDSS, MLSMR library, primary screen; Voltage-dependent T-type calcium channel subunit alpha-1H (Homo sapiens), O95180; Cav3.2-expressing cells; hits give low values; B-score at 10 µM; actives 4% (n = 100,000); AID 449739, 2010;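 active means single-dose well whose peak fluorescence ratio is a statistical outlier from its plate by either plate-standardised score or position-corrected B-score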
PostGolgi yeast – phenotypic screen on post-Golgi transport, primary screen | post-Golgi transport phenotypic cell assay | inhibition, % at 10 µM | actives 0.9% (n = 98,000) | AID 739, 2007;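 further: yeast cells grown in 1536-well plates; yeast grown about 18 h at 30C before absorbance read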
hDAT+cocaine – changed hDAT dopamine uptake under cocaine IC80, either direction, primary screen, cocaine antagonist project, cell-based, LLC-PK1 hDAT, [14C]-dopamine uptake, MLSMR; Sodium-dependent dopamine transporter (Homo sapiens), Q01959; LLC-PK1 hDAT cells, [14C]-dopamine uptake with cocaine IC80; actives deviate in either direction; B-score at 10 µM; actives 1.3% (n = 110,000);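 active means Z score or B-score, a plate-position-corrected score, falls beyond the plate's 99.7% confidence bounds, in either direction; inactive means both scores lie inside the 99.7% bounds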
PostGolgi ctrl – growth inhibition of yeast control strain, primary screen, counter-screen for post-Golgi transport modulator project; efflux-deficient yeast background strain, growth absorbance A615, 16 h; inhibition, % at 10 µM; actives 5% (n = 98,000)
PLAP act – PLAP enzyme activators, biochemical, luminescence, HTS; purified PLAP enzyme, luminescent substrate read-out; hits give high values; actives 1.2% (n = 96,000); activation fold at 20 µM; Alkaline phosphatase, placental type (Homo sapiens), P05187; AID 696, 2007; in the data active means activation fold above about 2
Of the large screens only hits and unclear results are named; the others gave an inactive call. Sampled rows, rich in hits. Any-hit rate of the full collection: about 9.6%. Unless noted, no stated cut-off is given here; in the data, active means inhibition above about 30%; inactive means the rest.

CCOc1ccc(NC(=O)CSc2nnc(C(C)C)n2CC)cc1	none (no result: PostGolgi yeast, PostGolgi ctrl, PLAP act)
Cn1c(CN2CCCC2)nc2cc(NC(=O)COc3ccc(Cl)cc3)ccc21	PostGolgi ctrl 33
CCCCc1nc(SCC(=O)Nc2cc(C)on2)n[nH]1	PLAP act 2.3
O=C(Nc1ccccc1)C12CC3CC(C1)CC(n1cnc([N+](=O)[O-])n1)(C3)C2	none
COc1ccc(C2SCC(=O)N2CC23CC4CC(CC(C4)C2)C3)cc1 (stereo not given)	PostGolgi ctrl 59.6
COc1ccc(OC)c(N(CC(=O)Nc2ccc(NC(C)=O)cc2)S(C)(=O)=O)c1	PostGolgi ctrl 30.6
Cc1ccc2nc(NC(=O)CCNS(=O)(=O)c3cccs3)sc2c1	PostGolgi ctrl 36
CCOc1cc(NC(=O)c2ccccc2C)c(OCC)cc1NC(=O)C1=Cc2ccccc2OC1	none
O=C(CCCN1C(=O)c2ccccc2C1=O)N1CCc2ccccc2C1	none
Cc1csc(SCC(=O)Nc2ncc(Cl)c(C)c2Cl)n1	none
COc1ccc(Cc2nnc(NC(=O)c3c(-c4ccccc4)noc3C)s2)cc1	Cav3 T inh -5.23
O=C1COc2cccnc2N1	PostGolgi ctrl 38.2
COc1ccc(CC(=O)Nc2cccc(-c3nnc(-c4ccco4)o3)c2)cc1	none
COc1ccc2c(c1)N(C(=O)CSc1n[nH]c(C)n1)C(C)(C)C=C2C	none
CCOc1ccc2nc(NS(=O)(=O)Cc3ccccc3)sc2c1	none
O=C(CN1CCCN(S(=O)(=O)c2ccc(Br)cc2)CC1)Nc1ccc2c(c1)OCO2	none (no result: PLAP act)
Cc1ccc(/C=N/NC(=O)c2csc3c2CCCC3)cc1	Cav3 T inh -4.88, PostGolgi ctrl 32.4
COc1ccccc1OCC(=O)Nc1ccc(S(=O)(=O)NC(C)=O)cc1	none
CCc1ccc(CNc2ccc(O)cc2)cc1	hDAT+cocaine 2.9
O=C(O)C(Cc1ccccc1)n1cccc1 (stereo not given)	none
c1ccc(-c2oc3ncnc(NCCN4CCOCC4)c3c2-c2ccccc2)cc1	PostGolgi ctrl 92
O=C(N1CCOCC1)N1CCC(NC(=O)C23CC4CC(CC(C4)C2)C3)CC1	none (no result: PostGolgi yeast, PostGolgi ctrl, PLAP act)
CCCCCCNC(=O)c1c(O)c2ccccc2[nH]c1=O	none
O=S(=O)(c1ccc(Cl)cc1)N1CCN(C2CCN(Cc3ccccc3)CC2)CC1	PostGolgi yeast 90
O=C(Nc1ccc2oc(-c3ccccc3F)nc2c1)c1ncn[nH]1	none (no result: PLAP act)
CCN1C(=O)NC2C1N(S(C)(=O)=O)CCN2S(C)(=O)=O (stereo not given)	none
CC(C)(C)c1ccc(-c2noc(CCC(=O)NCC3CCCO3)n2)cc1 (stereo not given)	none
CCNC(=S)NNC(=O)c1csc2c1CCCC2	none
N#CC1=C(N)Oc2cc(O)ccc2C1c1ccncc1 (stereo not given)	Cav3 T inh -4.6
COc1ccc(/C=C(\NC(=O)c2ccccc2)C(=O)N/N=C/c2ccncc2)cc1	none
Cc1cccc(-n2nnc(C(=O)N3CCc4ccccc4C3)c2N)c1	Cav3 T inh -4.67, PostGolgi ctrl 33.7
CCOC(=O)/C(=C\c1ccccc1)C(=O)c1cc(C(C)=O)c(Nc2ccccc2)s1	PostGolgi ctrl 59.9
Cc1ccc(NC(=S)NNC(=O)CCn2cc(C)cn2)cc1	PLAP act 2.4
CC(=O)C1=C(C)NC(SCC(N)=O)=C(C#N)C1c1sccc1C (stereo not given)	hDAT+cocaine 6.9
Cc1occc1C(=O)N/N=C/c1c[nH]c2ccccc12	none
O=C(OCCN1CCCCC1)c1ccccc1Cl	none (no result: hDAT+cocaine)
O=C1CC(N2CCC(O)(c3ccc(Cl)cc3)CC2)C(=O)N1 (stereo not given)	none
COc1cccc(/C=N/n2c(-c3cccs3)n[nH]c2=S)c1	none
O=C(CCCCn1c(=O)[nH]c2ccccc2c1=O)N1CCN(c2cccc(C(F)(F)F)c2)CC1	Cav3 T inh -9.43
CCCN1C2CCCC1CC(NC(=O)Nc1ccc(C(C)C)cc1)C2 (stereo not given)	Cav3 T inh -4.9 (no result: PostGolgi yeast, PostGolgi ctrl, PLAP act)
CCn1nc(C)c(/C=N/NC(=O)c2ccc3c(c2)c(C)c(C)n3Cc2ccccc2)c1C	Cav3 T inh -6.2
O=C(NCCc1ccccc1F)[C@@H]1CSC2c3ccccc3C(=O)N21 (stereo not given in full)	Cav3 T inh -8.2
Cc1ccc(NC(=O)c2oc3ccccc3c2NC(=O)c2ccc3c(c2)OCO3)cc1	none
Cc1ccccc1NC(=O)c1nc[nH]c1C(=O)NCc1ccccc1	PostGolgi ctrl 53
COc1cccc(C2CC(c3ccc(Cl)cc3)n3nc(N)nc3N2)c1 (stereo not given)	none
COc1ccccc1NC(=S)N1CCC(c2nc3cc(C)c(C)cc3[nH]2)CC1	hDAT+cocaine -2.31
CCC(=O)n1nc(NCc2ccccc2OC)nc1NCc1ccccc1OC	Cav3 T inh -7.94
Cn1c(=O)c(-c2cc(Br)ccc2N)nc2ccccc21	none (no result: Cav3 T inh)
COC(=O)c1sccc1NC(=O)c1ccc(OC)cc1	PostGolgi ctrl 31.1
N#Cc1ccc(-c2ccc3c(c2)OCO3)nc1SCC(=O)OCc1ccccc1	Cav3 T inh -4.6
Cc1ccc(-c2nn(-c3ccccc3)cc2C2CC(c3cccs3)=NN2C(=O)CCCC(=O)O)cc1 (stereo not given)	none
Cn1c(=O)c2c(nc(NCc3ccccc3)n2Cc2ccc(F)cc2)n(C)c1=O	Cav3 T inh -6.8, PostGolgi ctrl 39.0 (no result: PLAP act)
Cc1cc2ccccc2n1CCNC(=O)c1ccc(Br)o1	none (no result: PostGolgi yeast, PostGolgi ctrl, PLAP act)
COc1ccc2c(c1)C(c1ccc([N+](=O)[O-])cc1)=NNC(c1ccco1)=N2	none (no result: Cav3 T inh)
CC(=O)Nc1cccc(NC(=O)CSc2ncc(-c3ccc(Cl)cc3)n2Cc2ccco2)c1	Cav3 T inh -3.8, PostGolgi ctrl 37
CC(=O)N1N=C(c2ccc(C)cc2)OC1c1ccc(C)cc1 (stereo not given)	PostGolgi ctrl 33.8
CC(C)Sc1nnc(Cn2c(=O)sc3ccccc32)n1-c1ccccc1	PostGolgi ctrl 32 (no result: PLAP act)
O=C(O)c1ccc2c(c1)C(=O)N(CCC1=CCCCC1)C2=O	none (no result: Cav3 T inh)
COCn1c(-c2ccc(OC)cc2)nc2ccccc21	none (no result: PostGolgi yeast, PostGolgi ctrl, PLAP act)
O=C(OCn1ncc(Br)c(Br)c1=O)c1c(F)cccc1F	PostGolgi yeast 57
CCCCNC(=O)c1onc(CSc2ccccc2)c1C(=O)O	none
CCc1ccc(-c2nc(CSCC(=O)N3CCN(c4ccccn4)CC3)c(C)o2)cc1	Cav3 T inh -6.8
CC1CN(CC(O)COc2ccc(C(C)C)cc2)CC(C)O1 (stereo not given)	PostGolgi yeast 59
O=C(CNS(=O)(=O)c1ccc(Br)cc1)N1CCN(c2ccc(F)cc2)CC1	Cav3 T inh -7.77 (no result: PostGolgi yeast, PostGolgi ctrl, PLAP act)

Screens (PubChem BioAssay)
